Screen size: about 53,000 sequences; about 3,700 (7%) were called active. The full list was thinned out, with actives kept by preference. A number with no mark means an inactive call.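 Rule for the calls: active = gene knockdowns whose robust z-score for IL-1 alpha signal is at least 2 or at most -2, so actives lie on both sides; inactive = the rest.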

This assay can be described thus: Components of the Cytosolic LPS Sensing Pathway: Gene Identification via Genome-wide siRNA Screen. The settings on record: RAW264.7 macrophages, IL-1a HTRF, actives lie on both sides, screened at 100 nM (by protocol), cells primed 5 h with Pam3CSK4 first. From the text:
Non-canonical inflammasome activation by cytosolic LPS is a critical component of the host response to Gram-negative bacterial infection, however we lack a comprehensive understanding of the cellular processes that control this pathway. Here we describe a genome-wide siRNA screen to identify genes regulating the mouse macrophage IL-1 alpha response to cytosolic LPS.
RAW264.7 cells were maintained in complete DMEM media, comprising DMEM with 4.5 g/L glucose, 10% FBS (Gemini Bio-Products, West Sacramento, CA), 2 mM Glutamine (Lonza) and 20 mM HEPES (Lonza), hereafter complete DMEM.
The RNAi screen was conducted in 384-well format using the Ambion Silencer Mouse Genome siRNA Library (#4391425), which consists of three unique, nonoverlapping, nonpooled siRNAs for each of 17,000 gene targets. siRNA reagents ([…]) were stamped into 384-well white flat-bottom microplates (Corning, 3570) using a Velocity11 VPrep liquid handling system (Agilent) integrated into a BioCel robotic platform (Agilent) in columns 1-22, leaving columns 23-24 empty for negative (Ambion, Negative control #1) and positive (mouse Casp4) controls, respectively. The median value of each plate's negative control column was used to normalize sample wells, and the positive control was used to assess transfection efficiency and assay performance.
Lipofectamine RNAiMAX Transfection Reagent ([…]; Invitrogen) was added in […] serum-free, antibiotic-free media to plate wells using a Thermo Scientific Matrix WellMate and Microplate Stacker. Plates were incubated for 45 min at room temperature to allow for the sufficient formation of siRNA-lipid complexes. Cells were seeded at a density of 1x10^4 cells per well in 20 microL media containing 20% (vol/vol) FBS without antibiotics. The final concentration of siRNA in each well was 100 nM. Cells were cultured for 48h at 37 degrees C in 5% CO2 before addition of […] of TLR ligand Pam3CSK4 for 5 hours. The medium was then removed, replaced with […] growth media and cell were transfected with […] of LipidA and TransIT-TKO (Mirus) for 24 hour. At the end of the LipidA treatment, […] of supernatant was transferred to a 384 Greiner Bio-one non-binding low volume plate and […] of IL-1a HTRF reagent (Cisbio, 62MIL1APEH) was added and incubated at room temperature overnight. The plates were read on an EnVision plate reader (PerkinElmer). Cell viability was measured by adding 20ul Cell Titer Glo to the original plate and running a luminescence read on the EnVision. The quantified IL-1a signal for each siRNA gene-targeted well was divided by the median of the negative control wells and multiplied by 100 to achieve a negative control normalized value for each well/siRNA. This normalized value was then used to generate a robust z-score by first taking the log of each value and then by subtracting the median and dividing by the […].
For orientation: In TR-FRET formats the signal depends on donor and acceptor labels being close together.
For GCUGCACUUGAAAUCCGAGTT against Atg2b, the z-score is 1.49. The same measure for “GGUAAAUUACUCUGAUCAATT against Gpr61”: -0.593.

With GGACAAGAAGCCACUGACATT against Arrb1, the z-score was 2.2 (active). The same measure for GGUCUCAUUUCAAAUGGUUTT against Lonrf3: 0.63; for GCCUCGAUCUGAUCUAGAGTT against Dbx2: 0.291. The same measure for GCCACGACCUGGAACAACUTT against Taf6l: -0.479; for CCAUUAUUGGCCCAUGCUCTT against Babam1: -2.75 (active). The result for GCUAAACGAGUUAUUGGUGTT against Ecpas reads 0.829; that for GGACGUAGCUAUGGAGGAUTT against 1810009A15Rik, -1.83. Regarding CCUCUACAUCCAGGAAUGATT against Map4k1, the z-score was -0.546.

Consider GCUAUGUGGGUUGUGCUAUTT against Olfr1361, for which the z-score is 0.734. The same measure for GCAAGGACCAAAUUACAUATT against Itgb3bp: 2.45 (active); for CGAAGGGAUUGAUUUGACUTT against Kars: -0.324.

As for CCCAGGUGAUUCUGAUAUUTT against Rpl30, the z-score is 0.534. As to GGGCAGAACUGCAUGAGAATT against Acp1, the z-score was -0.176. The result for GGAAGAUGGGCGACUCUAUTT against Pkmyt1 reads 0.176; that for GGACACCAUUGGCUCCUUATT against Tmub1, 1.63; that for GGCUAUGGGAAUCAUGAAUTT against H2bc18, -2.84 (active).

As for GGAAGUUGUAGGAGAAAACTT against Rnf214, the z-score is -0.624. The result for GGAGUGAAAUUUACUGGGUTT against Hdgfl3 reads 1.28. The result for GGGAAAGUUAAUAUCAAGATT against Ephb4 reads 0.185. The same measure for GGUGCUUUAUUAGGUAUUCTT against Atp6v1g3: -1.26; for GGAGAGUCCAUACCAGAACTT against C1qa: 0.0536. In the case of GGCCACAAACAGAAUUAUCTT against Mrpl2, the z-score is -0.219. The result for GCUUUGAUGGAUUCUAAUCTT against Htt reads 1.09; that for GGAGUGGGAGAAGAUGGAATT against Mbd4, 2.17 (active). The same measure for CCCAUAACCAGAAUUAAAGTT against Wdr64: 0.454; for GGAUGUGGUGGUAUUAGACTT against Phykpl: 2.5 (active).

Take GUUACACAGGAGUGUGUAATT against Rnase2a: the z-score is 0.573. The same measure for GGACCGCGUUCAAGAAGAATT against Cyp2c37: 2.17 (active).

With AAAAGAUGCAUGUCUCCUUTT against Hbq1a, the z-score is -1.76. The result for CCAAGUAUAGCUCACAUAATT against Slc17a4 reads -1.7; that for GCGAAGUUACUACAGACGUTT against Slc39a1, -0.124; that for GGAAAAAAAGGUAGCUGGATT against Tspyl4, 2.82 (active). The same measure for GGCCCUCAAAAAUCACGAGTT against Ehd1: 1.11. Turning to GGAAGACUAGGAGAGACGGTT against Pqlc3, the z-score is -0.739. The same measure for GGUGCUAUGGAAAAUCAAGTT against Dcaf1: -1.04; for CGGAAUGAUUCUGACUAAUTT against Mmp7: 0.546; for CGCGGCAUAAACAUGUAAATT against Gatc: -1.07.

CCUCACAAUAUCUUUAGAATT against Cep162: the z-score was -0.0322. As for CGGUGGUCACUGUGAAAUGTT against Nr1h5, the z-score is 0.0152. Take GGAACAAGUACAUACUUAUTT against Frs2: the z-score is 2.09 (active). As for GCUGUAAGCUACCGUCUGUTT against Panx2, the z-score is 1.54.

In the case of GGCCUUCACCAAAAGCAUCTT against Ncf2, the z-score was -0.661. As to GGUCUGUCUCGUCUACAAUTT against Gstm1, the z-score was 2.98 (active). The same measure for GGAAACAACCCAAAGAAUCTT against Slc12a8: -0.343; for GGUGCUAAAAAUGAGCCUUTT against Urm1: -1.66; for GGAUCGUGAGCUUCUAUUATT against Gask1a: 0.434.

As to GCACCAGCUCUAAUUCAGATT against Herpud2, the z-score was 1.48. For GGUCGGUGUUUUAUCUGCUTT against Slc17a9, the z-score was -3.2 (active). The result for GCCUGUCAUGGUUAUGACCTT against Shbg reads -0.803; that for GGAGUAUGAAUGCUAUGUCTT against Fsd2, -3.24 (active); that for GGAGAUUGGACCACUAUGATT against Sec24d, -1.31.

In the case of GGAGCUGCUUGCUCAAAGATT against Tmem65, the z-score is 0.61. The same measure for GCAUGAUCUCAGGUGUUUGTT against Timm13: -1.54; for UCAACUCAAACUAUGUCGATT against Hoxb4: -0.172. The same measure for GCUAUCUAGAGCCAAGAGCTT against Bahcc1: 2.27 (active); for GGAAAAACGAUACUUGAUUTT against Gria3: -0.751; for GGUCAGCAUCACCUACGAUTT against Prss8: -0.688. The result for GGAGCUACGAAGAGGAUCUTT against Wdr45b reads -2.69 (active); that for GGCUGUGGUGCUCAAUAAGTT against Clstn2, -1.29. GGCAUGGAUUGGUGAGAUUTT against 9330175E14Rik: the z-score was -0.576.

Regarding “GGCAGGCAGAAGGCUUUUUTT against Olfr228”, the z-score is 1.07. GGCUGAGAUCUAGCUUACATT against H3c15: the z-score is -3.21 (active). The same measure for GGAACUUCACUUUUAACACTT against Il33: -0.534; for GGUAUUUGCUGAACUGUUUTT against Ckmt1: -0.931; for CGUGGUAGACACUGUGGUATT against Plin1: 1.61. The result for GGAUAUGCUGAGGUGGUGGTT against Cpsf7 reads -1.07; that for CCCUCCAGAAAAACAGUUUTT against Znrd2, 0.284.

Values taken from PubChem BioAssay AID1508600 (Functional Genomics Laboratory (NCATS/FGL), 2020).
